Data reported in PubChem BioAssay AID602340 (Broad Institute, 2012).
The whole screen tested about 330,000 compounds, of which about 2,600 (0.79%) were called active. This excerpt belongs to a sample that is enriched for actives. A number with no mark means an inactive call.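 Rule for the calls: active = mean ATP rescue above about 67%, or every replicate alone reaching that limit (limit read from the data, passing the limit was not always enough); inconclusive = no clear call, values can overlap the other calls; inactive = mean under the limit and some replicate under it.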

Assay: protection of differentiated C2C12 cells from simvastatin – single point, plate reader, primary screen (AID 602340);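 note: myotubes were challenged with 10 µM simvastatin during compound exposure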
Conditions: C2C12 myotubes + simvastatin, ATP luminescence, 48 h; at 7.49 µM; stronger effect = higher value

Structure (SMILES) | rescue of ATP level
COc1cccc(-c2ccc3n(c2=O)C[C@H]2[C@H](CO)[C@@H](C(=O)O)[C@@H]3N2C(=O)c2cnccn2)c1 | 13.9%
Cc1ccc(C2CN(C)CC2C(=O)c2ccc(F)cc2)cc1 (stereo not given) | -5.74%
COc1ccccc1CN1CCN(C(=O)Cc2ccccc2)CC1 | -9.85%
CCN1CCN(C(=O)Cc2coc3cc(C)cc(C)c23)CC1 | 104% (active)
COc1cccc(C(c2nnnn2-c2ccc3c(c2)OCCO3)N2CCC3(CC2)C(=O)NCN3c2ccccc2)c1OC (stereo not given) | -28%
O=C(O)[C@H]1[C@H](CO)[C@H]2Cn3c(ccc(-c4ccccc4)c3=O)[C@@H]1N2S(=O)(=O)c1ccccc1F | 21.2%
COc1ccc(C(=O)C2CN(C)CC2C(=O)c2ccc(OC)cc2)cc1 (stereo not given) | 152% (active)
COc1ccc(C(=O)CC2C(=O)N(C)C(=O)N(C)C2=O)cc1 | -12%
CCn1cc(CN2CCCC(C(=O)c3cccc(C(F)(F)F)c3)C2)cn1 (stereo not given) | -1.69%
Cc1cc(OCc2cc(C(=O)O)oc2C)c2c3c(c(=O)oc2c1)CCCC3 | 23.5%
